In all, about 5,500 compounds went through this assay and about 2,000 (36%) were called active. Inconclusive results (about 18%) are left out. Cut-off read from the data, not from the text of the source: active = normalized growth mostly below about 0.91 (no sharp cut-off); inconclusive = no clear call, values can overlap the other calls; inactive = mostly above about 0.92. The list shows a part of the results.
Experiment: chemical genetic growth profiling, strain panel (AID 1159580);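 note: tested at 20 µM; growth read once vehicle control cultures reached saturation at 30 °C; 1 = growth at the plate median or of vehicle wells; lower values mean less growth of the strain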
Settings: growth OD

Measured: normalized growth

CO[C@@]1(NC(=O)C(C(=O)O)c2ccc(O)cc2)C(=O)N2C(C(=O)O)=C(CSc3nnnn3C)CO[C@@H]21 (some centres not stated)
inactive: S. cerevisiae deletion strains, locus YJR075W, strain HOC1, active compounds read low 1.02 | S. cerevisiae deletion strains, locus YKL009W, strain mrt4, active compounds read low 1 | S. cerevisiae deletion strains, locus YKL068W, active compounds read low 1.01 | S. cerevisiae deletion strains, locus YKL085W, strain MDH1 (second series), active compounds read low 1.01 | S. cerevisiae deletion strains, locus YKL085W, strain MDH1, active compounds read low 1.01 | S. cerevisiae deletion strains, locus YKL160W, strain elf1, active compounds read low 0.962 | S. cerevisiae deletion strains, locus YKL190W, strain CNB1, active compounds read low 1.02 | S. cerevisiae deletion strains, locus YKR001C, strain vps1, active compounds read low 1.02 | S. cerevisiae deletion strains, locus YKR026C, strain gcn3, active compounds read low 0.998 | S. cerevisiae deletion strains, locus YKR091W, strain srl3, active compounds read low 0.976 | S. cerevisiae deletion strains, locus YLL001W, strain dnm1, active compounds read low 0.922 | S. cerevisiae deletion strains, locus YLL026W, active compounds read low 0.986 | S. cerevisiae deletion strains, locus YLL041C, strain sdh2, active compounds read low 0.988 | S. cerevisiae deletion strains, locus YLR027C, strain aat2, active compounds read low 1 | S. cerevisiae deletion strains, locus YLR039C, strain RIC1, active compounds read low 1.02 | S. cerevisiae deletion strains, locus YLR058C, strain SHM2, active compounds read low 1.01 | S. cerevisiae deletion strains, locus YLR102C, strain apc9, active compounds read low 1.02 | S. cerevisiae deletion strains, locus YLR113W, strain HOG1, active compounds read low 0.995 | S. cerevisiae deletion strains, locus YLR221C, strain rsa3, active compounds read low 0.945 | S. cerevisiae deletion strains, locus YLR258W, strain gsy2, active compounds read low 0.984 | S. cerevisiae deletion strains, locus YLR262C, strain YPT6 (second series), active compounds read low 0.946 | S. cerevisiae deletion strains, locus YLR262C, strain YPT6, active compounds read low 0.999 | S. cerevisiae deletion strains, locus YLR268W, strain sec22, active compounds read low 1.04 | S. cerevisiae deletion strains, locus YLR320W, strain mms22, active compounds read low 0.967 | S. cerevisiae deletion strains, locus YLR330W, strain CHS5, active compounds read low 1.01 | S. cerevisiae deletion strains, locus YLR342W, strain FKS1 (second series), active compounds read low 0.996 | S. cerevisiae deletion strains, locus YLR342W, strain FKS1, active compounds read low 0.99 | S. cerevisiae deletion strains, locus YLR357W, strain rsc2, active compounds read low 0.945 | S. cerevisiae deletion strains, locus YLR370C, strain arc18, active compounds read low 0.978 | S. cerevisiae deletion strains, locus YLR371W, strain rom2, active compounds read low 1.03 | S. cerevisiae deletion strains, locus YLR384C, strain iki3, active compounds read low 0.982 | S. cerevisiae deletion strains, locus YLR418C, strain cdc73, active compounds read low 1.02 | S. cerevisiae deletion strains, locus YML016C, strain PPZ1, active compounds read low 1 | S. cerevisiae deletion strains, locus YML032C, strain rad52, active compounds read low 1.03 | S. cerevisiae deletion strains, locus YML120C, strain ndi1, active compounds read low 0.951 | S. cerevisiae deletion strains, locus YML124C, strain tub3, active compounds read low 1.01 | S. cerevisiae deletion strains, locus YMR058W, strain fet3, active compounds read low 0.975 | S. cerevisiae deletion strains, locus YMR078C, strain ctf18, active compounds read low 1.02 | S. cerevisiae deletion strains, locus YMR125W, strain sto1, active compounds read low 0.953 | S. cerevisiae deletion strains, locus YMR129W, active compounds read low 0.994 | S. cerevisiae deletion strains, locus YMR205C, strain PFK2, active compounds read low 0.946 | S. cerevisiae deletion strains, locus YMR223W, strain ubp8, active compounds read low 0.985 | S. cerevisiae deletion strains, locus YMR231W, strain pep5, active compounds read low 0.991 | S. cerevisiae deletion strains, locus YMR263W, strain SAP30, active compounds read low 1.02 | S. cerevisiae deletion strains, locus YMR307W, strain GAS1, active compounds read low 0.971 | S. cerevisiae deletion strains, locus YNL067W, strain RPL9B, active compounds read low 1.02 | S. cerevisiae deletion strains, locus YNL071W, strain lat1, active compounds read low 0.989 | S. cerevisiae deletion strains, locus YNL128W, strain TEP1, active compounds read low 1.01 | S. cerevisiae deletion strains, locus YNL153C, strain GIM3, active compounds read low 1.01 | S. cerevisiae deletion strains, locus YNL183C, strain NPR1, active compounds read low 0.949 | S. cerevisiae deletion strains, locus YNL209W, strain ssb2, active compounds read low 0.978 | S. cerevisiae deletion strains, locus YNL233W, strain BNI4, active compounds read low 1.01 | S. cerevisiae deletion strains, locus YNL248C, strain rpa49, active compounds read low 1 | S. cerevisiae deletion strains, locus YNL250W, strain rad50, active compounds read low 1.02 | S. cerevisiae deletion strains, locus YNL271C, strain bni1, active compounds read low 1.01 | S. cerevisiae deletion strains, locus YNL298W, strain CLA4, active compounds read low 1.02 | S. cerevisiae deletion strains, locus YNL307C, strain MCK1, active compounds read low 1.01 | S. cerevisiae deletion strains, locus YNL322C, strain KRE1 (second series), active compounds read low 0.971 | S. cerevisiae deletion strains, locus YNL322C, strain KRE1, active compounds read low 1.01 | S. cerevisiae deletion strains, locus YNR049C, strain mso1, active compounds read low 0.972 | S. cerevisiae deletion strains, locus YNR052C, strain pop2, active compounds read low 1.02 | S. cerevisiae deletion strains, locus YOL006C, strain TOP1, active compounds read low 1.06 | S. cerevisiae deletion strains, locus YOL012C, strain htz1 0.996 | S. cerevisiae deletion strains, locus YOL147C, strain pex11, active compounds read low 1.01 | S. cerevisiae deletion strains, locus YOR001W, strain rrp6, active compounds read low 1.01 | S. cerevisiae deletion strains, locus YOR061W, strain CKA2, active compounds read low 1 | S. cerevisiae deletion strains, locus YOR069W, strain VPS5, active compounds read low 1.01 | S. cerevisiae deletion strains, locus YOR070C, strain gyp1, active compounds read low 0.992 | S. cerevisiae deletion strains, locus YOR080W, strain dia2, active compounds read low 0.987 | S. cerevisiae deletion strains, locus YOR083W, strain WHI5, active compounds read low 0.961 | S. cerevisiae deletion strains, locus YOR106W, strain vam3, active compounds read low 0.973 | S. cerevisiae deletion strains, locus YOR136W, strain idh2, active compounds read low 1.02 | S. cerevisiae deletion strains, locus YOR144C, strain elg1, active compounds read low 1.02 | S. cerevisiae deletion strains, locus YOR184W, strain ser1, active compounds read low 1.02 | S. cerevisiae deletion strains, locus YOR231W, strain MKK1, active compounds read low 1 | S. cerevisiae deletion strains, locus YOR265W, strain rbl2, active compounds read low 0.998 | S. cerevisiae deletion strains, locus YOR270C, strain vph1, active compounds read low 0.967 | S. cerevisiae deletion strains, locus YOR290C, strain snf2, active compounds read low 0.917 | S. cerevisiae deletion strains, locus YOR316C, strain cot1, active compounds read low 1.02 | S. cerevisiae deletion strains, locus YPL051W, strain arl3, active compounds read low 0.983 | S. cerevisiae deletion strains, locus YPL055C, strain LGE1, active compounds read low 1.02 | S. cerevisiae deletion strains, locus YPL078C, strain atp4, active compounds read low 0.97 | S. cerevisiae deletion strains, locus YPL106C, strain sse1, active compounds read low 0.94 | S. cerevisiae deletion strains, locus YPL240C, strain hsp82, active compounds read low 0.981 | S. cerevisiae deletion strains, locus YPL241C, strain CIN2, active compounds read low 1 | S. cerevisiae deletion strains, locus YPL256C, strain CLN2, active compounds read low 0.961 | S. cerevisiae deletion strains, locus YPR119W, strain clb2, active compounds read low 1.02 | S. cerevisiae deletion strains, locus YPR141C, strain kar3, active compounds read low 1.02 | S. cerevisiae deletion strains, locus YPR163C, strain tif3, active compounds read low 1.02 | S. cerevisiae deletion strains, locus YPR167C, strain met16, active compounds read low 1.02 | S. cerevisiae deletion strains, strain wtn01, active compounds read low 1.02 | S. cerevisiae strains, strain wild type, active compounds read low 1.01
